Measurements: PubChem BioAssay (NCATS)
Results filed as inconclusive are left out. Active and inactive are the calls of the source. Calls come from the whole dose curve; as a rule, active = well fitted curve in the direction sought with a large enough effect; inconclusive = small, poorly fitted or top-dose-only effect, or another doubt; inactive = no such curve, though single readings can be large; an effect the other way counts as inactive or inconclusive.

What was measured:
[1] = biological target: Cellular tumor antigen p53 (Homo sapiens) (UniProt P04637); experiment: Primary qHTS for small molecule compounds that upregulate eGFP-tagged delta133p53alpha (in N-terminal) cells. (AID 2060322); conditions: NCI-H358 eGFP-delta133p53alpha fluorescence, 24 h; activation: hits give high values;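 note: series mostly up to about 56 µM; 0% = DMSO vehicle and 100% = reference activator; nearly all actives have a fitted effect of over 75% in size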
Sequence of Cellular tumor antigen p53 (Homo sapiens) (P04637 whole entry, looked up): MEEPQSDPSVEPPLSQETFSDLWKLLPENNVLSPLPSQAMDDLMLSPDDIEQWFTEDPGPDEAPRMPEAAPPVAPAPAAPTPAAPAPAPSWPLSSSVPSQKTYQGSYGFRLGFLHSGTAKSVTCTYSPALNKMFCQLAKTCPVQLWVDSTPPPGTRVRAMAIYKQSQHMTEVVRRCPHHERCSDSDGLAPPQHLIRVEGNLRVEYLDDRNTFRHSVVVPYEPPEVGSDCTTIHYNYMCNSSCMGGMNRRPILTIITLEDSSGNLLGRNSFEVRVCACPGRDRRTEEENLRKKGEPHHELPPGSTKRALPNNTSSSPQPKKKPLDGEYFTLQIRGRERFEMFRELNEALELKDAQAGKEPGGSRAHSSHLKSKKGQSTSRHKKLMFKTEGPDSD
How it was run: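 NCI-H358 cells pre-induced 24 h with 10 ng/ml doxycycline to express N-terminal eGFP-delta133p53alpha, then dosed 24 h at 37C without doxycycline; fixed, Hoechst-stained, GFP intensity by laser scanning cytometry, normalized to DMSO (0%) and 57.5 uM 5-azacytidine (100%).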

[2] = biological target: Aldehyde dehydrogenase, mitochondrial (Homo sapiens) (UniProt P05091); experiment: qHTS for Inhibitors of the Aldehyde Dehydrogenase Family (ALDH2) Primary screen (AID 2061308);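 note: plate controls were vehicle for no effect and reference inhibitor for full effect; nearly all actives have a fitted effect of over 55% in size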
[3] = biological target: Retinaldehyde dehydrogenase 3 (Homo sapiens) (UniProt P47895); experiment: qHTS for Inhibitors of the Aldehyde Dehydrogenase Family (ALDH1A3) Primary screen (AID 2061315);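 note: plate controls were DMSO vehicle for no effect and reference inhibitor for full effect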

O=c1[nH]ccc2cc(OC3CCNCC3)ccc12
inactive: activation [1] -7.14% | Potency [2] | Potency [3]

C=CC(C)(CC/C=C(\C)C(=O)OC)OC1OC(COC(=O)CC(C)(O)CC(=O)O)C(OC2OC(CO)C(O)C(O)C2O)C(O)C1O (stereo not drawn)
inactive: activation [1] -11.5% | Potency [2] | Potency [3]

C=C1CCC2C(C)(C)CC(=O)CC2(C)C1CCC(C)CCOC(C)=O (stereo not drawn)
inactive: activation [1] -5.34% | Potency [2] | Potency [3]

CC(C)(C)CCN1C[C@@H]2C(CNC(=O)c3cc(Cl)cc(Cl)c3)[C@@H]2C1 (stereo partly drawn)
inactive: activation [1] 26.3% | Potency [2] | Potency [3]

COc1c2c(cc3c1-c1c(cc4c(c1OC)OCO4)CC(C)C(C)C3)OCO2 (stereo not drawn)
inactive: activation [1] -6.87% | Potency [2] | Potency [3]

C[C@]12CCC(=O)C=C1[C@@H](O)C[C@@H]1[C@@H]2[C@@H](O)C[C@@]2(C)[C@H]1CC[C@]2(O)C(=O)CO
inactive: activation [1] 16.3% | Potency [2] | Potency [3]
